Results: PubChem BioAssay (Tox21)
Results filed as inconclusive are left out. Some compounds were tested as several samples or in several runs, with calls that do not always agree. Calls of active or inactive are those of the source. Unless noted, calls follow the shape of the dose curve; as a rule, active = well fitted curve in the direction sought with a large enough effect in the repeat runs; inconclusive = weak or mixed curves; inactive = no such curve, though single readings can be large; an effect the other way counts as inactive or inconclusive.

What was measured:
[1] = qHTS assay for small molecule agonists of the p53 signaling pathway (AID 651631; calls by dose curve; also: nearly all actives have a fitted effect of over 15% in size)
Outline: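 HCT-116 p53RE-bla reporter line, 16 h compound treatment at 37 °C, then fluorescence after 2 h with B/G FRET substrate.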

[2] = qHTS assay for small molecules that induce genotoxicity in human embryonic kidney cells expressing luciferase-tagged ATAD5 (AID 651632); also: nearly all actives have a fitted effect of over 15% in size
Outline: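 ATAD5-luc HEK293T, 2,000 cells/well; cpd or DMSO pin-transferred; 16 hr, 37C/5% CO2; Amplite 30 min RT; luminescence.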

[3] = qHTS assay for small molecules that induce genotoxicity in human embryonic kidney cells expressing luciferase-tagged ATAD5 - cell viability (AID 651634; calls by dose curve; also: nearly all actives have a fitted effect of over 25% in size; also: potency is read from the fitted curve at half-maximal effect)
Outline: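 Fluorescence from CellTiter-Fluor, reporting protease activity within live cells, served as the viability read-out. HEK293T cells carrying luciferase-tagged ATAD5 had been treated with compound for 15.5 hr at 37C.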

[4] = qHTS assay for small molecule disruptors of the mitochondrial membrane potential - cell viability (AID 720634; calls by dose curve;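 also: human HepG2 liver cancer cells; series mostly up to about 83 µM; nearly all actives have a fitted effect of over 20% in size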)
Outline: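 Cells: HepG2, 2,000/well, attached overnight. Compound 1 hr, 37 C/5% CO2. +m-MPI dye, +CellTiter-Glo 30 min RT. Readout: luminescence (ATP).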

[5] = qHTS assay to test for compound auto fluorescence at 590 nm (red) in HepG2 cells (AID 720674)
Outline: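 Intrinsic compound fluorescence in the red window (Ex/Em 540/590 nm) is measured in attached HepG2 cells exposed for 1 hr, DMSO vehicle as baseline, benchmarked to Rose Bengal sodium.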

[6] = qHTS assay to test for compound auto fluorescence at 535 nm (green) in HepG2 cells (AID 720675)
[7] = qHTS assay to test for compound auto fluorescence at 460 nm (blue) in HEK293 cells (AID 720678)
Outline: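 After cell attachment (4-5 hr, 37C), compounds were pinned onto HEK293 monolayers in 10% dialyzed FBS medium. The blue channel (405/460 nm) was read following overnight culture. Equivalency was calculated against triamterene.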

[8] = qHTS assay to test for compound auto fluorescence at 590 nm (red) in HEK293 cells (AID 720679)
Outline: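 Plates of HEK293 cells (10% dialyzed FBS) are treated with 23 nL compound or DMSO vehicle after a 4-5 hr attachment period, incubated overnight at 37C, and read for red fluorescence at 540/590nm.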

[9] = qHTS assay for small molecule agonists of the p53 signaling pathway - cell viability (AID 651633; calls by dose curve;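 also: p53RE-bla HCT reporter cells with a stable beta-lactamase p53 reporter; series mostly up to about 83 µM; nearly all actives have a fitted effect of over 30% in size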)
Outline: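 p53RE-bla cells, seeded at 4,000 per well and rested 5 h at 37 C/5% CO2, received compounds in DMSO for 16 h at 37 C. CellTiter-Glo was then added, and luminescence was read after 30 min at room temperature to gauge cytotoxicity.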

[10] = qHTS assay for small molecule disruptors of the mitochondrial membrane potential (AID 720635); also: potency is read from the fitted curve at half-maximal effect
Outline: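 HepG2 cells (2,000/well) attached overnight at 37C, then took compound for 1 hr at 37C, 5% CO2. Mito-MPS dye was added for 30 min; fluorescence was read at 490/535 nm (monomers) and 540/590 nm (aggregates).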
% is scaled to controls: 0 for no effect and ±100 for the full control effect.

NCC1(Cc2noc(=O)[nH]2)CCCCC1
inactive: outcome [1] | outcome [2] | Potency [3] | outcome [4] | outcome [5] | outcome [6] | outcome [7] | outcome [8]

O=C1CCCCO1
inactive: outcome [1] | outcome [2] | outcome [9] | Potency [3] | outcome [5] | outcome [6] | outcome [7]

CC(=O)OCC(=O)Nc1cc(C#N)cc(NC(=O)COC(C)=O)c1Cl
inactive: outcome [1] | outcome [2] | Potency [3] | outcome [4] | Potency [10] | outcome [6] | outcome [7]

CNCCS(=O)(=O)O
inactive: outcome [1] | outcome [2] | Potency [3] | outcome [4] | Potency [10] | outcome [5] | outcome [6] | outcome [7] | outcome [8]

CCC(C)C(=O)OCCc1ccccc1 (stereo not drawn)
inactive: outcome [1] | outcome [2] | Potency [3] | outcome [4] | Potency [10] | outcome [5] | outcome [7] | outcome [8]

O=S(=O)(O)c1ccc2c(N=Nc3ccc(S(=O)(=O)O)c4ccccc34)c(O)c(S(=O)(=O)O)cc2c1
active: Potency [3] 13.3 µM
inactive: outcome [1] | outcome [9] | activity, negative = cytotoxicity [3] -17.7% [at 8.08 µM] | outcome [4] | outcome [5] | outcome [6] | outcome [7] | outcome [8]

CCC(=O)c1c(O)cc(O)cc1O
inactive: outcome [1] | outcome [2] | outcome [9] | Potency [3] | outcome [5] | outcome [7] | outcome [8]
active: Potency [10] 11.9 µM

CCOCCOCC
inactive: outcome [1] | outcome [2] | outcome [9] | Potency [3] | outcome [4] | outcome [7] | outcome [8]

CC1=C(O)C(=O)C(C)O1 (stereo not drawn)
inactive: outcome [1] | outcome [2] | Potency [3] | outcome [4] | Potency [10] | outcome [5] | outcome [6] | outcome [7] | outcome [8]

O=C(Cl)c1ccccc1[N+](=O)[O-]
inactive: outcome [1] | outcome [9] | Potency [3] | outcome [4] | Potency [10] | outcome [5] | outcome [6] | outcome [7]

CCCCOC(=O)C(C)O (stereo not drawn)
inactive: outcome [1] | outcome [2] | Potency [3] | outcome [4] | Potency [10] | outcome [5] | outcome [6] | outcome [7] | outcome [8]

CC(=O)O[Si](C)(OC(C)=O)OC(C)=O
inactive: outcome [1] | outcome [2] | Potency [3] | outcome [4] | outcome [5] | outcome [6] | outcome [7] | outcome [8]
active: Potency [10] 17.7 µM

Cc1cccc(Cl)c1
inactive: outcome [1] | outcome [2] | Potency [3] | outcome [4] | Potency [10] | outcome [7] | outcome [8]

CCCCCCCCCOC(=O)c1ccccc1C(=O)OCCCCCCCCC
inactive: outcome [1] | outcome [2] | Potency [3] | outcome [4] | Potency [10] | outcome [5] | outcome [6] | outcome [7] | outcome [8]

C=CC/C=C/C
inactive: outcome [1] | outcome [2] | Potency [3] | outcome [4] | outcome [6] | outcome [7] | outcome [8]

CC1=C(C(=O)O)N2C(=O)[C@@H](NC(=O)[C@H](N)c3ccccc3)[C@H]2SC1
inactive: outcome [1] | outcome [2] | outcome [9] | Potency [3] | outcome [4] | outcome [6] | outcome [7] | outcome [8]

N#Cc1cscn1
inactive: outcome [1] | outcome [2] | Potency [3] | outcome [4] | Potency [10] | outcome [6] | outcome [7] | outcome [8]

CCCCOCCOC(=O)COc1ccc(Cl)cc1Cl
inactive: outcome [1] | outcome [2] | Potency [3] | outcome [4] | outcome [6] | outcome [7] | outcome [8]

CCCCCCCCCCOC(C)=O
inactive: outcome [1] | outcome [2] | Potency [3] | outcome [4] | Potency [10] | outcome [5] | outcome [6] | outcome [7] | outcome [8]

CCCCOC(=O)[C@H](C)O
inactive: outcome [1] | outcome [2] | Potency [3] | outcome [4] | outcome [5] | outcome [6] | outcome [7] | outcome [8]

CCCCSCCCC
inactive: outcome [1] | outcome [2] | Potency [3] | outcome [4] | Potency [10] | outcome [5] | outcome [6] | outcome [7] | outcome [8]

CCC(=O)CC
inactive: outcome [1] | outcome [2] | outcome [9] | Potency [3] | outcome [4] | outcome [6] | outcome [7] | outcome [8]

CC1=NN(c2ccc(S(=O)(=O)O)cc2)C(=O)C1
inactive: outcome [1] | outcome [9] | Potency [3] | outcome [4] | Potency [10] | outcome [6] | outcome [7] | outcome [8]

CCOC(CN1CCN(CC(C)C(=O)c2ccccc2)CC1)c1ccccc1 (stereo not drawn)
inactive: outcome [1] | outcome [9] | Potency [3] | outcome [4] | Potency [10] | outcome [5] | outcome [6] | outcome [7] | outcome [8]

CC(=O)CCc1ccc(OC(C)=O)cc1
inactive: outcome [1] | outcome [9] | Potency [3] | outcome [4] | Potency [10] | outcome [5] | outcome [6] | outcome [7] | outcome [8]

CC(O)COC(C)(C)C (stereo not drawn)
inactive: outcome [1] | outcome [9] | Potency [3] | outcome [4] | outcome [5] | outcome [6] | outcome [7]

Cc1ccc2c(c1)C(=O)c1ccccc1C2=O
inactive: outcome [1] | Potency [3] | outcome [5] | outcome [7] | outcome [8]
active: Potency [10] 6.09 µM

CC(C)(CO)C(O)C(=O)NCCCO (stereo not drawn)
inactive: outcome [2] | outcome [9] | Potency [3] | outcome [4] | Potency [10] | outcome [5] | outcome [6] | outcome [7]

O=C[O][Al]([O]C=O)[O]C=O
inactive: outcome [1] | outcome [4] | outcome [5] | outcome [7] | outcome [8]

CC1CCc2c(N3CCC(O)CC3)c(F)cc3c(=O)c(C(=O)O)cn1c23 (stereo not drawn)
inactive: outcome [1] | outcome [9] | Potency [3] | outcome [4] | outcome [7] | outcome [8]

CCOc1cccc(N)c1
inactive: outcome [1] | outcome [9] | Potency [3] | outcome [4] | Potency [10] | outcome [5] | outcome [7]
